According to publication PMC5700166:

Experiments:
[1] = target: T1, GST-Nv-NF-kB (Ser allele) (Nematostella vectensis, UniProt A7UNT2 2-411); assay: protein-binding microarray (PBM); PBM: ~300 nM protein, 6 mM HEPES pH 7.8, 80 mM KCl, 0.5 mM EDTA, 0.5 mM EGTA, 6% glycerol, 35 ng/ul poly-dIdC, 1% milk, 1 h, room temperature; Ap Aiptasia and Nv Nematostella (sea anemones) / Co Capsaspora / Aq Amphimedon (sponge) / Dm Drosophila / Hu human; RHD is the Rel homology domain; high values mean tight binding; details: dsDNA, one strand shown
T1 sequence: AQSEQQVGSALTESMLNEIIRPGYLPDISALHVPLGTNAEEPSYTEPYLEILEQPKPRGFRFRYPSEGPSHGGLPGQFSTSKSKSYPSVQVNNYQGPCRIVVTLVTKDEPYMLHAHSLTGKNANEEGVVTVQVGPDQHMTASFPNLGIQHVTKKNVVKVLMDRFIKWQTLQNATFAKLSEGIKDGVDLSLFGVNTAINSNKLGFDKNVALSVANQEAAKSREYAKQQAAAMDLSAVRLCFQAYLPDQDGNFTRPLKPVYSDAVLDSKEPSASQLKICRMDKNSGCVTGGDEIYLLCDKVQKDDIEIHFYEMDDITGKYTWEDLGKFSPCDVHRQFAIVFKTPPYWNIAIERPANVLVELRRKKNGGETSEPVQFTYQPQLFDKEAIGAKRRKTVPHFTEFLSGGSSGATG

GST-Hu-p50 = GST-Hu-p50 (Homo sapiens, UniProt P19838 7-356); assay: as above; details: dsDNA, one strand shown
Sequence of GST-Hu-p50 (P19838 7-356): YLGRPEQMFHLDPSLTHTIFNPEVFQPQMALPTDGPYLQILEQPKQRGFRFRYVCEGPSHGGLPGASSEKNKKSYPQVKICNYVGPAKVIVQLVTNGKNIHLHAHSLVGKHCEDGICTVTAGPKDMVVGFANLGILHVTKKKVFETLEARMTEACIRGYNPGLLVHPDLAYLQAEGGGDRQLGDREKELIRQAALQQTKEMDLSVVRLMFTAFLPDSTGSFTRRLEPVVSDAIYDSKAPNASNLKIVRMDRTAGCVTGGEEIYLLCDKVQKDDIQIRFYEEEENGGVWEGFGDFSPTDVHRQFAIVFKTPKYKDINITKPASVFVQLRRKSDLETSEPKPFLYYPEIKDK

Sequence | binding signal [1] [z-score] | binding signal (GST-Hu-p50) [z-score]
CCGATTAACATCACGGGAATTTCTGATGTTAATCGGGTCTTGATTCGCTTGACGCTGCTG | 6.48 | 4.6
CCGATTAACATCATCCCCGTGTCTGATGTTAATCGGGTCTTGATTCGCTTGACGCTGCTG | 2.84 | 2.68
CCGATTAACATCAGGAAATGCCCTGATGTTAATCGGGTCTTGATTCGCTTGACGCTGCTG | 1.15 | 2.89
CCGATTAACATCAGGTAATCCCATGATGTTAATCGGGTCTTGATTCGCTTGACGCTGCTG | 2.09 | 1.44
CCGATTAACATCAAAATTCCACCTGATGTTAATCGGGTCTTGATTCGCTTGACGCTGCTG | 3.38 | 3.61
CCGATTAACATCAGGGAGCTCCCTGATGTTAATCGGGTCTTGATTCGCTTGACGCTGCTG | 1.82 | 2.59
CCGATTAACATCATTTCCCAAAATGATGTTAATCGGGTCTTGATTCGCTTGACGCTGCTG | 2.41 | 1.56
CCGATTAACATCAGAAAATCCCATGATGTTAATCGGGTCTTGATTCGCTTGACGCTGCTG | 3.29 | 3.86
CCGATTAACATCAAATTCCCAGTTGATGTTAATCGGGTCTTGATTCGCTTGACGCTGCTG | 3.92 | 2.85
CCGATTAACATCAGAATTGCCCCTGATGTTAATCGGGTCTTGATTCGCTTGACGCTGCTG | 2.89 | 4.35
CCGATTAACATCACGGGTTTCCCTGATGTTAATCGGGTCTTGATTCGCTTGACGCTGCTG | 4.88 | 3.17
CCGATTAACATCAATCTACCCCCTGATGTTAATCGGGTCTTGATTCGCTTGACGCTGCTG | 4.13 | 4.39
CCGATTAACATCAATTCCCAACATGATGTTAATCGGGTCTTGATTCGCTTGACGCTGCTG | 1.63 | 1.56
CCGATTAACATCAGGACACTCCCTGATGTTAATCGGGTCTTGATTCGCTTGACGCTGCTG | 1.43 | 1.94
CCGATTAACATCACCCCTCCCCGTGATGTTAATCGGGTCTTGATTCGCTTGACGCTGCTG | 3.23 | 3.01
CCGATTAACATCACCCATGGGAATGATGTTAATCGGGTCTTGATTCGCTTGACGCTGCTG | 1.02 | 1.43
CCGATTAACATCAGGCATTTCCCTGATGTTAATCGGGTCTTGATTCGCTTGACGCTGCTG | 3.99 | 3.68
CCGATTAACATCACTCCCTAAAATGATGTTAATCGGGTCTTGATTCGCTTGACGCTGCTG | 1.75 | 2.32
CCGATTAACATCAGGAAGACCCCTGATGTTAATCGGGTCTTGATTCGCTTGACGCTGCTG | 1.11 | 3.37
CCGATTAACATCAGGGAAAACCATGATGTTAATCGGGTCTTGATTCGCTTGACGCTGCTG | 6.37 | 4.01
CCGATTAACATCAAAGAAGCCCCTGATGTTAATCGGGTCTTGATTCGCTTGACGCTGCTG | 4.95 | 5.02
CCGATTAACATCACCCGATTCCCTGATGTTAATCGGGTCTTGATTCGCTTGACGCTGCTG | 4.07 | 2.39
CCGATTAACATCACATTGTCCCCTGATGTTAATCGGGTCTTGATTCGCTTGACGCTGCTG | 5.06 | 3.52

Sequence | binding signal [1] [z-score] | binding signal (GST-Hu-p50) [z-score]
CCGATTAACATCAGGGAACTACCTGATGTTAATCGGGTCTTGATTCGCTTGACGCTGCTG | 4.46 | 3.92
CCGATTAACATCAAATTCCCACTTGATGTTAATCGGGTCTTGATTCGCTTGACGCTGCTG | 3.95 | 3.73
CCGATTAACATCAGGCCTCCCCCTGATGTTAATCGGGTCTTGATTCGCTTGACGCTGCTG | 4.46 | 4.37
CCGATTAACATCAGGGGGATAGATGATGTTAATCGGGTCTTGATTCGCTTGACGCTGCTG | 4.13 | 3.89
CCGATTAACATCAGGGATACCCCTGATGTTAATCGGGTCTTGATTCGCTTGACGCTGCTG | 2.97 | 4.12
CCGATTAACATCAGATCTTCCCCTGATGTTAATCGGGTCTTGATTCGCTTGACGCTGCTG | 6.54 | 5.04
CCGATTAACATCACGGTGGGAAATGATGTTAATCGGGTCTTGATTCGCTTGACGCTGCTG | 2.58 | 1.86
CCGATTAACATCAGGGGGATCACTGATGTTAATCGGGTCTTGATTCGCTTGACGCTGCTG | 5.27 | 5.04
CCGATTAACATCAATGTCGGTGGTGATGTTAATCGGGTCTTGATTCGCTTGACGCTGCTG | 1.08 | 1.95
CCGATTAACATCAAGTAAATCCCTGATGTTAATCGGGTCTTGATTCGCTTGACGCTGCTG | 1.71 | 2.28
CCGATTAACATCAGATTCTCCCCTGATGTTAATCGGGTCTTGATTCGCTTGACGCTGCTG | 6.01 | 4.4
CCGATTAACATCAGGAGATTCCCTGATGTTAATCGGGTCTTGATTCGCTTGACGCTGCTG | 4.04 | 4.59
CCGATTAACATCACAAAATTTCCTGATGTTAATCGGGTCTTGATTCGCTTGACGCTGCTG | 1.16 | 1.41
CCGATTAACATCAAGTTTACCCCTGATGTTAATCGGGTCTTGATTCGCTTGACGCTGCTG | 3.57 | 3.2
CCGATTAACATCAGGCTTTTCCCTGATGTTAATCGGGTCTTGATTCGCTTGACGCTGCTG | 4.44 | 3.4
CCGATTAACATCAGGGAGCTACCTGATGTTAATCGGGTCTTGATTCGCTTGACGCTGCTG | 1.68 | 1.35
CCGATTAACATCAAAAATCCCTATGATGTTAATCGGGTCTTGATTCGCTTGACGCTGCTG | 4.2 | 4.72
CCGATTAACATCAAGCACCCCCTTGATGTTAATCGGGTCTTGATTCGCTTGACGCTGCTG | 4.85 | 4.55
CCGATTAACATCACTGGGAATTCTGATGTTAATCGGGTCTTGATTCGCTTGACGCTGCTG | 3 | 3.22
CCGATTAACATCACGGTACTTCCTGATGTTAATCGGGTCTTGATTCGCTTGACGCTGCTG | 4.94 | 2.86
CCGATTAACATCAGAGTTTCCCATGATGTTAATCGGGTCTTGATTCGCTTGACGCTGCTG | 3.14 | 2.22
CCGATTAACATCAGGGTATTTACTGATGTTAATCGGGTCTTGATTCGCTTGACGCTGCTG | 4.72 | 5.1
